The supplement of paper PMC11732987, “Enantioselective OTUD7B fragment discovery through chemoproteomics screening and high-throughput optimisation” (Communications Chemistry, 2025)
Unmarked numbers belong to inactive results.

Experiments:
Assay in all cases: log2 ratio of Biotin-Ahx-Ub-VS probe labelling (fragment/DMSO); higher = less target engagement (more negative = stronger competition), active = hit call of the paper (q ≤ 0.05, log2 ratio ≤ -1)
Settings in all cases: compound concentration: 200 uM; treatment time: 3 h
[1] = target: USP9X (UniProt Q93008)
Chain of USP9X (Q93008 whole entry, the tested form may be a part): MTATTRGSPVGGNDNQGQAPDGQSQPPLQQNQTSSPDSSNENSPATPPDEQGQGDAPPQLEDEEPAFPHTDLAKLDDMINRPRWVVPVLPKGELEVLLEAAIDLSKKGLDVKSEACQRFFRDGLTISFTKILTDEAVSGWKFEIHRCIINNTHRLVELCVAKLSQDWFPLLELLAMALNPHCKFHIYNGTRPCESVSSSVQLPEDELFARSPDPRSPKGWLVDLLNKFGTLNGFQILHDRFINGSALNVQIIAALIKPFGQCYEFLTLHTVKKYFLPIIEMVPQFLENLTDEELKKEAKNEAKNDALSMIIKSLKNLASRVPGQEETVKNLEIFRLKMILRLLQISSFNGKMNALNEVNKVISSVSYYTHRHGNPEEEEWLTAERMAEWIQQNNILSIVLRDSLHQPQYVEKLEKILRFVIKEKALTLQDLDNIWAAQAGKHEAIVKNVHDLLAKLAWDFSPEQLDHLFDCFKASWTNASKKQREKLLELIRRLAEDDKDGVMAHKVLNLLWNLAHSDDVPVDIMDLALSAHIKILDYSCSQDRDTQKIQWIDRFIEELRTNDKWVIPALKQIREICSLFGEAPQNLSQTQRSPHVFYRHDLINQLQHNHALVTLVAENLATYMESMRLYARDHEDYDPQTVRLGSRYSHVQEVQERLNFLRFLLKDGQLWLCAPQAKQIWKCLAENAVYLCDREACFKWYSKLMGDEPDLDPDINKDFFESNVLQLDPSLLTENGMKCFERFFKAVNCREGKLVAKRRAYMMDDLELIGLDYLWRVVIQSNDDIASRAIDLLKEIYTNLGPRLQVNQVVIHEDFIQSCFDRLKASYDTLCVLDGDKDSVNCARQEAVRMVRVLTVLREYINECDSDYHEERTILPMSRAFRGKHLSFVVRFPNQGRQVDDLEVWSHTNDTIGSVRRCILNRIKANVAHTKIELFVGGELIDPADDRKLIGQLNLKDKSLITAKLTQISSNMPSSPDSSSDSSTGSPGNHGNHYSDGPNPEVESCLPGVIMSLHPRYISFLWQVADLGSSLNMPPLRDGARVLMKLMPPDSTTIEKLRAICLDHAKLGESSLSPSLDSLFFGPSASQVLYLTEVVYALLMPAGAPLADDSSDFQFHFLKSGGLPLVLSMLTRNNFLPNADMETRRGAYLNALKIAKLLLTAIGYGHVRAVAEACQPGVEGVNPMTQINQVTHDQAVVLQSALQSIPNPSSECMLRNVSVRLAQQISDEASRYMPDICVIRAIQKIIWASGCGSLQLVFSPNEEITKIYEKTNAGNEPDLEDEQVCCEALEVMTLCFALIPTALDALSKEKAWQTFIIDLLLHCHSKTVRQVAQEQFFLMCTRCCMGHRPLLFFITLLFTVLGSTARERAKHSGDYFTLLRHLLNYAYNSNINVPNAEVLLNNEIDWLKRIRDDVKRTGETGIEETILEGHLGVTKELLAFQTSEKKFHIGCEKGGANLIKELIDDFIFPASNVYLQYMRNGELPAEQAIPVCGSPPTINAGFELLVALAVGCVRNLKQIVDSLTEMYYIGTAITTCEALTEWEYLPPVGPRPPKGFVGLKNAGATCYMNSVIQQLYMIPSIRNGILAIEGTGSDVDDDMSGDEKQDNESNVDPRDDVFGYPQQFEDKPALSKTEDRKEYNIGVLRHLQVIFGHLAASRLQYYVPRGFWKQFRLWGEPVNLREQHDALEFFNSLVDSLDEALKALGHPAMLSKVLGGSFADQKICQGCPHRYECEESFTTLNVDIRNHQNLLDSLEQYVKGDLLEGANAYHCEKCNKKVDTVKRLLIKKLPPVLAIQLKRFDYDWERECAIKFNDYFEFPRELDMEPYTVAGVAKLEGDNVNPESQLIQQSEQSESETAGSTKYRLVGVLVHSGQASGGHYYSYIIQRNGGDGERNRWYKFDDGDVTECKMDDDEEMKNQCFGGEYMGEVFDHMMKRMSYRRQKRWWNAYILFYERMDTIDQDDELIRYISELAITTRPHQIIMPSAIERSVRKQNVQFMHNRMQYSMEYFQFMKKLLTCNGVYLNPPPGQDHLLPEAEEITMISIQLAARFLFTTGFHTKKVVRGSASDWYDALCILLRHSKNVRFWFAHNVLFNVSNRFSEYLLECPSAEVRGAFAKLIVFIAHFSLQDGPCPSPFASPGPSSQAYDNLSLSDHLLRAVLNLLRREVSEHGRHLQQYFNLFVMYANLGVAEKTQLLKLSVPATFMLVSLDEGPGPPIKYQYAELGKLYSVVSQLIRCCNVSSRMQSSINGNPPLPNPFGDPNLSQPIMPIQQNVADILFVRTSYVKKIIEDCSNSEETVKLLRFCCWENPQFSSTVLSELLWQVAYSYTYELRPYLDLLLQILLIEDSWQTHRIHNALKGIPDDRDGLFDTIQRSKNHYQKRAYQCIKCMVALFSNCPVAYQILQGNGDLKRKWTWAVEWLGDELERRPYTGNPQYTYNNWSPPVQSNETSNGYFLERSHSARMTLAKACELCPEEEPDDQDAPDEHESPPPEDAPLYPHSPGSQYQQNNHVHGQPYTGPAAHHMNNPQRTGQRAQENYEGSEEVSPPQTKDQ
Summary of the method: (§1)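 In triplicate, 495 µg of HEK293T lysate per sample was incubated with fragment at 200 µM or vehicle for 3 h. Biotin-Ahx-Ub-VS was then added to 0.5 µM final for 1 h, and labelled DUBs were captured with NeutrAvidin, digested with LysC and trypsin, and measured by diaPASEF LC-MS/MS. Data are average log2 fragment/vehicle ratios by unpaired t-test from global-median-normalised Spectronaut label-free quantities, restricted to proteins with ≥2 unique peptides.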

[2] = target: UniProt O00487
Chain of UniProt O00487 (O00487 whole entry): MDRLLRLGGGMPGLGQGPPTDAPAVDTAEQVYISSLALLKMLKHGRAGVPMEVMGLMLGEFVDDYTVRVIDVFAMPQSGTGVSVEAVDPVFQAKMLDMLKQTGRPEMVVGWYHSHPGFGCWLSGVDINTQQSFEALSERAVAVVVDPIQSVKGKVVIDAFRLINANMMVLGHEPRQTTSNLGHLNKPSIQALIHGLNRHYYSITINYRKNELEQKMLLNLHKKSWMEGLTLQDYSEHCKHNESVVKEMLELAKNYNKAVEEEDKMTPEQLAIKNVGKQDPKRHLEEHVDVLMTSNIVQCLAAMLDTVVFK
Summary of the method: as §1

[3] = target: UniProt O00507
Summary of the method: as §1

[4] = target: UniProt P51784
Chain of UniProt P51784 (P51784 whole entry): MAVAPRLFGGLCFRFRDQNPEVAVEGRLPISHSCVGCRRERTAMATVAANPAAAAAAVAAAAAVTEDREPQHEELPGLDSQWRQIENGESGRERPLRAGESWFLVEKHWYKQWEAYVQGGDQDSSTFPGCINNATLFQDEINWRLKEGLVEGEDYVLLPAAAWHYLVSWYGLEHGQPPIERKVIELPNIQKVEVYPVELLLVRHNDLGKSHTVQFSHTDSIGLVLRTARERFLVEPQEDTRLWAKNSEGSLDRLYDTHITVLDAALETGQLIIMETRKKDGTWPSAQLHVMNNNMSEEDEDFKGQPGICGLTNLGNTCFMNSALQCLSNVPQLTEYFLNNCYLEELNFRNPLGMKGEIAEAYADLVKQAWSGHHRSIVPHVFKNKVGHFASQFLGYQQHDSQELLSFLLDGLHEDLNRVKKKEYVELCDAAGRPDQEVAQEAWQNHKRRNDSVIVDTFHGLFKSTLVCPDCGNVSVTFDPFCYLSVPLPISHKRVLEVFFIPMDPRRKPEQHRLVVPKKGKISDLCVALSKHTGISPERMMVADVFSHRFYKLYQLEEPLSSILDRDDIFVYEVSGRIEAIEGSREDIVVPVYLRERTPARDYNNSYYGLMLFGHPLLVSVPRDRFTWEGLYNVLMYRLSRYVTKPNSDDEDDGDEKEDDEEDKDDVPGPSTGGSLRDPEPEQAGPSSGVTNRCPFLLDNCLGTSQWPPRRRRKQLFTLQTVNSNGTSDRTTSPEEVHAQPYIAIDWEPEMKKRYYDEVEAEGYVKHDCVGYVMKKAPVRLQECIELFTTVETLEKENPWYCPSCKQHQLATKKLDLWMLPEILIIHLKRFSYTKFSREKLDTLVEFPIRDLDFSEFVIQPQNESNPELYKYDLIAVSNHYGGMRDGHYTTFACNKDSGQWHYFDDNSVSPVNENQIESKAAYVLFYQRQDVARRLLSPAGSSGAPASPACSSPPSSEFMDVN
Summary of the method: as §1

[5] = target: T1, UniProt Q5T2D3
T1 sequence (whole entry): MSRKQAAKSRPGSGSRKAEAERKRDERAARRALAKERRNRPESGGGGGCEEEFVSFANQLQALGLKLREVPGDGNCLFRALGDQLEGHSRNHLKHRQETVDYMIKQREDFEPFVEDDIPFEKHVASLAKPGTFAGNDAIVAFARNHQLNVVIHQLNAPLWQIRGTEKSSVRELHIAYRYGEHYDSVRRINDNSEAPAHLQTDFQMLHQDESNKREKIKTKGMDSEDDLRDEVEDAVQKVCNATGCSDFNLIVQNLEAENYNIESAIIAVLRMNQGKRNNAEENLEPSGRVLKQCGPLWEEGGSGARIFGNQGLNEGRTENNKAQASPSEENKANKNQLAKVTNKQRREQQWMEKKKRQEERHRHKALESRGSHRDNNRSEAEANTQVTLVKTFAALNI
Summary of the method: as §1

[6] = target: T2, UniProt Q8TE49
T2 sequence (whole entry): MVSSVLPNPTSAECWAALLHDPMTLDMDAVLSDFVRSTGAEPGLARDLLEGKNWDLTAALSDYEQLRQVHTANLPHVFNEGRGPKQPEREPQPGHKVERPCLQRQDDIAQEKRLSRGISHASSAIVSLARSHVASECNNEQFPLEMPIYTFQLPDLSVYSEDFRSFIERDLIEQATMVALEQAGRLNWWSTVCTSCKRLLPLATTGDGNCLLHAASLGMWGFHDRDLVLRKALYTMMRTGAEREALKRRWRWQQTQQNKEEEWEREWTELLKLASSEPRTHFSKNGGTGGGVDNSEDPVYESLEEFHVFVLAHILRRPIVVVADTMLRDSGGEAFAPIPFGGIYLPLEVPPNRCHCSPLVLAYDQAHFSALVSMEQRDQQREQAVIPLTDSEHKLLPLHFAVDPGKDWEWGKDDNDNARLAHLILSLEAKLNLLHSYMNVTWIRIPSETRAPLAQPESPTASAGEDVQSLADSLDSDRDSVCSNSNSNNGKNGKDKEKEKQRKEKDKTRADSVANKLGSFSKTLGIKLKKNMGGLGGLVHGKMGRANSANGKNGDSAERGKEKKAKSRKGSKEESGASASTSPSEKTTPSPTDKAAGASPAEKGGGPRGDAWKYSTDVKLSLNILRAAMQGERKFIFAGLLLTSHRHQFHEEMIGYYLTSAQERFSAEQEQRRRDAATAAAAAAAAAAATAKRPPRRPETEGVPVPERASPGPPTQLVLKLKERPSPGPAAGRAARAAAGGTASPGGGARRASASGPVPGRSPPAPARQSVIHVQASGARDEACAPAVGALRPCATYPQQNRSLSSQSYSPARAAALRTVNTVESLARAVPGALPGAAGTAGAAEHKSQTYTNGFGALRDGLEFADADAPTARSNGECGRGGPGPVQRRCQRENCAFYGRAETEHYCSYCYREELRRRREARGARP
Summary of the method: as §1

[7] = target: T3, UniProt Q9P2H5
T3 sequence (whole entry): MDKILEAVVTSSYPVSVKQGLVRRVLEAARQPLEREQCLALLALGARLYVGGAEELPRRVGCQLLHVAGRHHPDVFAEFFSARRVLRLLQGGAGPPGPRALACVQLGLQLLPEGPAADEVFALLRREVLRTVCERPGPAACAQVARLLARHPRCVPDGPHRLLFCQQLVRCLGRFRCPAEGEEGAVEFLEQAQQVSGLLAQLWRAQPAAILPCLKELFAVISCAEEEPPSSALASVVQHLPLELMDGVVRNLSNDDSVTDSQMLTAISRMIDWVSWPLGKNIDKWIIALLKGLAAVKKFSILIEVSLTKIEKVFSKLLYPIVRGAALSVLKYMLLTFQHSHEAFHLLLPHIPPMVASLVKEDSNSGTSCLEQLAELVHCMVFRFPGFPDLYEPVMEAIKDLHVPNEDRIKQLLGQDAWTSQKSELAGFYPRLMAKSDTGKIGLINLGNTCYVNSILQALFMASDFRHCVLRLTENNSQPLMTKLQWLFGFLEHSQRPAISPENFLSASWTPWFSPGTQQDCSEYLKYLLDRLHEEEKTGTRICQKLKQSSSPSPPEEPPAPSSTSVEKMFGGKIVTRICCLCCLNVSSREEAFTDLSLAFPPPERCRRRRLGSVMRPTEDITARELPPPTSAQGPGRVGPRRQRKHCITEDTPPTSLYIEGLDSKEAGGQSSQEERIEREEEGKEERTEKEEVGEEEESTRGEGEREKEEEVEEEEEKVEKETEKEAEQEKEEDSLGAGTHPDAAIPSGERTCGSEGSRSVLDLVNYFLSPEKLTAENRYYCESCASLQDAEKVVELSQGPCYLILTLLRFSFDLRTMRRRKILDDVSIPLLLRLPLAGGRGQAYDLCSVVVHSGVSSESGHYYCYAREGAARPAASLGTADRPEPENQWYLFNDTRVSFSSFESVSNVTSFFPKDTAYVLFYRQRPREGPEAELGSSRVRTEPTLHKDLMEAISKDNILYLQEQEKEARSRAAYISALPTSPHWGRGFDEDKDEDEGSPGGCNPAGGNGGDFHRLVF
Summary of the method: as §1

[8] = target: T4, UniProt Q9UGI0
T4 sequence (whole entry): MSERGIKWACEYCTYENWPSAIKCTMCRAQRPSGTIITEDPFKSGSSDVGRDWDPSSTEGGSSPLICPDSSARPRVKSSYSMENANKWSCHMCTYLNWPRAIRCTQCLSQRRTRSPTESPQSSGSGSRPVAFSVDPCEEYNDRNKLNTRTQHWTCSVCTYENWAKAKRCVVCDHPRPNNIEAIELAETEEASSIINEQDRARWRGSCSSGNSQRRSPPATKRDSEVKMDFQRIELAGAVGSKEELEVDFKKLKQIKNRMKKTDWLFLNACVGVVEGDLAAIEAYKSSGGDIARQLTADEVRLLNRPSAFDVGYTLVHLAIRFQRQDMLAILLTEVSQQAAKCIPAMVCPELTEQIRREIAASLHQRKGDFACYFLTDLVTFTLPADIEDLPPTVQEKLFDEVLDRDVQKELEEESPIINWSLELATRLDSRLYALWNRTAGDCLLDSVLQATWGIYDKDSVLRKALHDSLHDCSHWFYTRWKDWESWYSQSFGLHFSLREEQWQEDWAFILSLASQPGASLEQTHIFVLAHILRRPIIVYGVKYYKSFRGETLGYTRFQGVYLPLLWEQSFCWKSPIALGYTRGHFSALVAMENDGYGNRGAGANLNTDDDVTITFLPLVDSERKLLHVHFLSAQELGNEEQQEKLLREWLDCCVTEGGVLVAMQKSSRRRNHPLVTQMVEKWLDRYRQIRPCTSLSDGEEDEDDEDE
Summary of the method: as §1

[9] = target: T5, YOD1 (UniProt Q5VVQ6)
T5 sequence (whole entry): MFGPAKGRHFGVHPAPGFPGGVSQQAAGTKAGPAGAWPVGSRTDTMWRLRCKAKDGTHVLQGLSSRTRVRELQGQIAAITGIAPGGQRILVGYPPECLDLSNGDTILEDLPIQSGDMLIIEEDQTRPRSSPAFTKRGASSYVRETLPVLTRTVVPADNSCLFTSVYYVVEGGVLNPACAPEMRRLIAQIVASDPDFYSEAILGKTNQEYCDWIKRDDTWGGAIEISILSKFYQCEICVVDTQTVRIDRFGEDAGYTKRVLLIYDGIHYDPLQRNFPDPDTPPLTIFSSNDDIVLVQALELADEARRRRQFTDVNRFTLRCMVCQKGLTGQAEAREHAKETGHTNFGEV
Summary of the method: as §1

O=C(CCl)N1CCc2[nH]c3ccccc3c2C1
log2 ratio of Biotin-Ahx-Ub-VS probe labelling [1]: -0.846
log2 ratio of Biotin-Ahx-Ub-VS probe labelling [2]: -0.243
log2 ratio of Biotin-Ahx-Ub-VS probe labelling [3]: -1.27 (active)
log2 ratio of Biotin-Ahx-Ub-VS probe labelling [4]: -0.429
log2 ratio of Biotin-Ahx-Ub-VS probe labelling [5]: -0.115
log2 ratio of Biotin-Ahx-Ub-VS probe labelling [6]: -0.338
log2 ratio of Biotin-Ahx-Ub-VS probe labelling [7]: -0.439
log2 ratio of Biotin-Ahx-Ub-VS probe labelling [8]: -1.68 (active)
log2 ratio of Biotin-Ahx-Ub-VS probe labelling [9]: -0.2
